Test results as given in PubChem BioAssay (Tox21).
Results filed as inconclusive are left out. Where a call stands in place of a potency, no number is given. The source made the active and inactive calls. Calls follow the shape of the full dose curve.

Experiment: p53 small molecule agonists, cell-based qHTS assay with rat liver microsomes (AID 1963578)
Details: HCT-116 p53RE-bla, beta-lactamase ratio, 16 h; series mostly up to 66 µM
From the text: U.S. Tox21 Program National Center for Advancing Translational Sciences [NCATS] Division of Preclinical Innovation [DPI] U.S. Environmental Protection Agency [EPA] National Institutes of Environmental Health Sciences [NIEHS] National Toxicology Program [NTP] U.S. Food and Drug Administration [FDA] Tox21 Assay Overview: p53, a tumor suppressor protein, is activated following cellular insult, including DNA damage and other cellular stresses. The activation of p53 regulates cell fate by inducing DNA repair, cell cycle arrest, apoptosis, or cellular senescence. The activation of p53, therefore, is a good indicator of DNA damage and other cellular stresses. […] The activation of the reporter gene under culture conditions can be detected by fluorescence intensity. This cell line was used to screen the Tox21 10K compound library in the condition of presence of rat liver microsomes and to identify agonists that activate the p53 signaling pathway after in vitro metabolic activation (Ooka et al., Archive of Toxicology 96:1975-1987, 2022).
Tox21 Assay Protocol Summary: The p53RE-bla cells were dispensed at 4,000cells/3ul/well in 1536-well black-clear bottom plates. After the assay plates were incubated at 37 C, 5% CO2 incubator for 5 hours, 23 nL of compounds dissolved in DMSO, positive controls or DMSO only was transferred to the assay plate. Following compound addition, 3 uL of rat liver microsomes (Molecular Toxicology, Boone, NC) at final concentration of 0.5 mg/mL and 1uL of Beta-Nicotinamide adenine dinucleotide 2-phosphate (NADPH) at final concentration of 0.5 mg/mL were transferred to the assay plate. The plates were incubated at 37 C for 16 hours. 1 uL of LiveBLAzer detection mixture was added to each well and the plates were incubated at room temperature in the dark for 2 h.
In the case of `CCOC(=O)n1ccn(C)c1=S`, the Potency is reported as “inactive”. With `CO[Si](C)(C)OC` the Potency was “inactive”. In the case of `Clc1ccc(C(c2ccccc2Cl)C(Cl)Cl)cc1` (stereo not given), the Potency is reported as “inactive”. For `Cc1ccc(S(N)(=O)=O)cc1`, the Potency was “inactive”. With `CCOCCOC(=O)/C=C/c1ccc(OC)cc1` the Potency was “inactive”. In the case of `CS(=O)(=O)O`, the Potency is reported as “inactive”. For `CNCCO`, the Potency was “inactive”. For `NC[C@H]1O[C@H](O[C@H]2[C@H](O)[C@@H](O[C@H]3O[C@H](CO)[C@@H](O)[C@H](N)[C@H]3O)[C@H](N)C[C@@H]2N)[C@H](N)[C@@H](O)[C@@H]1O`, the activation was -0.665% [at 13.6 µM] (inactive). With `COc1cc(/C=C/C(=O)O[C@H]2CC[C@]34C[C@]35CC[C@]3(C)[C@@H]([C@H](C)CCC=C(C)C)CC[C@@]3(C)[C@@H]5CC[C@H]4C2(C)C)ccc1O` the Potency was “inactive”. In the case of `NC(=O)C1CO1` (stereo not given), the Potency is reported as “inactive”. For `O=C(O)CN(CCCN(CC(=O)O)CC(=O)O)CC(=O)O`, the activation was -0.0734% [at 13.6 µM] (inactive). With `O=C(c1ccc(O)cc1O)c1ccc(O)cc1O` the Potency was “inactive”. With `CC(C)(CC(=O)O)C(=O)O` the Potency was “inactive”. For `c1cnc2cc3c(cc2n1)C1CNCC3C1`, the Potency was “inactive”. With `O=S(=O)(O)CC(O)CCl` (stereo not given) the Potency was “inactive”. For `OC1(c2ccc(Cl)cc2)CCNCC1`, the Potency was “inactive”. For `CCOC(OCC)C(=O)c1ccccc1`, the Potency was “inactive”. With `CC(=O)SC[C@@H](C)C(=O)N1CCC[C@H]1C(=O)N[C@@H](Cc1ccccc1)C(=O)O` the Potency was “inactive”. With `Oc1ccc(/C=C/c2cc(O)cc(O)c2)cc1` the Potency was “inactive”. With `Cc1cccc(C)c1NC(=O)CC12CCCN1CCC2` the Potency was “inactive”. In the case of `C[CH2][Ge]([Cl])([CH2]C)[CH2]C`, the Potency is reported as “inactive”. In the case of `Nc1ncnc2c1ncn2[C@@H]1O[C@H](COP(=O)(O)O)[C@@H](O)[C@H]1O`, the Potency is reported as “inactive”. In the case of `NS(=O)(=O)c1ccccc1Cl`, the Potency is reported as “inactive”. With `O=Nc1ccc(Nc2ccccc2)cc1` the Potency was “inactive”. For `COc1ccc(Br)c(C)c1`, the Potency was “inactive”. In the case of `C=CCc1cc(OC)c(O)c(C(=O)NCCO)c1`, the Potency is reported as “inactive”. With `C1=Cc2ccccc2C1` the Potency was “inactive”. In the case of `O=S(=O)(O)c1ccccc1O`, the Potency is reported as “inactive”. For `NC(=O)NNC(N)=O`, the Potency was “inactive”. With `OCCOc1ccc(OCCO)cc1` the Potency was “inactive”. For `Cc1c(C)c2c(c(C)c1O)CCC(C)(COc1ccc(CC3SC(=O)NC3=O)cc1)O2` (stereo not given), the Potency was “inactive”. With `CCOC=C(C(=O)OCC)C(=O)OCC` the Potency was “inactive”. With `CCCCOCCCC` the Potency was “inactive”. With `O=c1oc2c(O)c(O)cc3c(=O)oc4c(O)c(O)cc1c4c23` the activation was -5.41% [at 13.6 µM] (inactive). With `CCCCCCCCCCCC(=O)OC[C@@H](O)[C@H]1OC[C@H](OCCO)[C@H]1OCCO` the Potency was “inactive”. For `CN(C)C(=O)Oc1ccc[n+](C)c1`, the Potency was “inactive”. In the case of `CN(C)c1ccc(/C=C/c2ccc([N+](=O)[O-])cc2)cc1`, the activation is reported as -4.52% [at 5.99 µM] (inactive). In the case of `Cc1ccc(S(=O)(=O)NC2CCCCC2)cc1`, the Potency is reported as “inactive”. With `CCCN[C@H]1CCc2nc(N)sc2C1` the Potency was “inactive”. With `CCOC(=O)c1ccc(OCCN2C[C@H](O)[C@@H](O)[C@H](O)[C@H]2CO)cc1` the Potency was “inactive”.
